Bioassay records deposited in PubChem by National Center for Advancing Translational Sciences (NCATS).
Only some compounds are listed: those with a hit (about 3.9% of all), similar ones and a draw of the others.
VDR inhibitor – inhibitors of human vitamin D receptor. P11473. VDR-SRC2-3 peptide fluorescence polarization, 2 h. Potency, µM, actives largely listed as inhibitors. actives 0.93% (n = 400,000). AID 504847
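After 23 nl compound addition and a short centrifugation, plates sat for 2 hours at ambient temperature; polarization of fluorescence then indicated loss of VDR binding to peptide SRC2-3.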
PLK1 PBD inh – blocks phosphopeptide binding to human PLK1 polo-box domain | Plk1 PBD binding of FITC phosphopeptide, fluorescence polarization | Potency, µM, most hits filed as inhibitors | actives 2.8% (n = 360,000) | AID 720504; note: series mostly up to about 57 µM; nearly all actives have a fitted effect of over 65% in size
BRCA1 expr act – increases BRCA1 expression. MCF7-BRCA1-FFLuc reporter, luminescence, 48 h; response scale: scaled: vehicle 0%, 10 µM genistein 100%. Potency, µM (highest dose often 46.1 µM), hits mostly activators. actives 1.1% (n = 380,000). AID 624202; note: nearly all actives have a fitted effect of over 80% in size
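Luminescence from a BRCA1-driven firefly luciferase in MCF7 cells was read after 48 h compound exposure at 37 C. Data normalized against DMSO and a 10microM genistein activation control, then curve-fitted across the titration.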
Tb PFK inh – inhibitors of T. brucei phosphofructokinase | O15648 | T. brucei PFK, ADP-Glo luminescence | Potency, µM (series often up to 57.5 µM), most hits filed as inhibitors | actives 0.17% (n = 330,000) | AID 485367; note: nearly all actives have a fitted effect of over 60% in size
Target sequence (O15648 whole entry, looked up): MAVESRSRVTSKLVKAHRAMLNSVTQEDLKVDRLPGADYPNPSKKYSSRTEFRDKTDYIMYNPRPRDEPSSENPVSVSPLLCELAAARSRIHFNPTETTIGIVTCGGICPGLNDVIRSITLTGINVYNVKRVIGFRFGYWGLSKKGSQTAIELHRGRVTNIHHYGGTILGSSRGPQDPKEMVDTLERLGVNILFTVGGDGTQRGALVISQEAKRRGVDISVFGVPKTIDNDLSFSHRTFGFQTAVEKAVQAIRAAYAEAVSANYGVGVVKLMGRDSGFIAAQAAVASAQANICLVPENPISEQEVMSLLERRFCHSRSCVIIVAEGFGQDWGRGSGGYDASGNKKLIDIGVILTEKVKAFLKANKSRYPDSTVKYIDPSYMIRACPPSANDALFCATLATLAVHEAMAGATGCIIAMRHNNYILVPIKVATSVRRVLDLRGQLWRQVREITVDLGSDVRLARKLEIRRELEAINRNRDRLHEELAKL
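Luminescent ADP detection (ADP-Glo, two-step: ATP depletion then ADP-to-ATP conversion for luciferase) reported PFK activity after 45 min room-temperature reaction of 1.25 nM enzyme with 0.5 mM F6P and 0.1 mM ATP at pH 8.0.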
Large screens that a line does not name were inactive; ! = not active in a repeat. Calls come from the whole dose curve; as a rule, active = well fitted curve in the direction sought with a large enough effect; inconclusive = small, poorly fitted or top-dose-only effect, or another doubt; inactive = no such curve, though single readings can be large; an effect the other way counts as inactive or inconclusive.

Cc1cccc(N(C)S(=O)(=O)c2c(C)[nH]c(C)c2C(=O)N2CCCC2)c1	PLK1 PBD inh 23.8µM
COc1ccc(NC(=O)C(=O)NCCCn2ccnc2)cc1	none
CSc1nsc(N/N=C/c2ccc3c(c2)OCO3)c1C#N	BRCA1 expr act 4µM
Cc1nn(S(=O)(=O)c2ccc(F)cc2)c(C)c1S(=O)(=O)N1CCCCCC1	none (no result: PLK1 PBD inh, Tb PFK inh)
Cc1cc(C)cc(NS(=O)(=O)c2ccc3c(c2)C(C)(C)C(=O)N3C)c1	PLK1 PBD inh 26.7µM
Cc1ccccc1NC(=O)C1C(=O)Nc2ccccc2C(=O)N1Cc1ccccc1 (centres undefined)	none (no result: VDR inhibitor, BRCA1 expr act, Tb PFK inh)
Cc1ccc(C)c(NC(=O)CSc2nc3[nH]ncc3c(=O)[nH]2)c1	none
COc1ccc(N2CC(C(=O)N/N=C/c3cccs3)CC2=O)cc1 (centres undefined)	PLK1 PBD inh 23.8µM
Cc1ccc(OCC(=O)c2ccc3c(c2)CCCC3)cc1C	BRCA1 expr act 4.47µM
COC(=O)CN1C(=O)S/C(=C/c2ccc(N3CCCCC3)o2)C1=O	VDR inhibitor 31.6µM, BRCA1 expr act 10µM
COc1ccccc1-c1n[nH]nc1C1=CC(=O)C[C@H](c2ccc(F)cc2)C1	none (no result: VDR inhibitor, Tb PFK inh)
COC(=O)c1ccc2c(=O)n(CCCCCC(=O)N3CCN(c4ccccc4)CC3)c(=O)[nH]c2c1	VDR inhibitor inconclusive, PLK1 PBD inh 30µM
CCOC(=O)c1cc(CC)sc1NC(=O)c1cc(OCC)c(OCC)c(OCC)c1	VDR inhibitor inconclusive, PLK1 PBD inh 27µM
Cc1ccccc1OCC(=O)N/N=C1\SCC(=O)N1Cc1ccccc1	PLK1 PBD inh 27µM
COc1ccc(S(=O)(=O)N(CC(=O)NCc2ccc(C)cc2)c2ccc(Cl)cc2)cc1	none (no result: PLK1 PBD inh, Tb PFK inh)
Cc1cn(CC(=O)NCCCn2ccnc2)c(=O)[nH]c1=O	none (no result: Tb PFK inh)
CCNC(=S)N1CCN=C1Nc1nc(C)cc(C)n1	none
O=C(/C=C/c1ccccc1)Nc1ccc(Br)cn1	BRCA1 expr act 1.41µM
CC(C)C(=O)Nc1cccc(-c2cnc3ccccc3n2)c1	BRCA1 expr act 11µM
COc1ccc(NC(=O)Nc2ccccn2)cc1OC	BRCA1 expr act 12.6µM
CC(=O)NC(=S)Nc1sc2c(c1C#N)CCCCC2	PLK1 PBD inh 10.6µM, BRCA1 expr act inconclusive
CN(CC(=O)Nc1cccc(F)c1)C(=O)Cn1c(=O)cnc2ccccc21	none
CCC1CCCCN1CCCNC(=O)c1ccc2c(c1)N(Cc1ccccc1F)C(=O)c1ccccc1S2(=O)=O (centres undefined)	none (no result: PLK1 PBD inh, Tb PFK inh)
CCOC(=O)CNC(=O)c1sc2ncnc(N3CCc4ccccc4C3)c2c1C	none
CCCNC(=O)CCc1nnc2ccc(N3CCN(c4cccc(OC)c4)CC3)nn12	none (no result: PLK1 PBD inh, BRCA1 expr act, Tb PFK inh)
COc1cc(NC(=O)CCNS(=O)(=O)c2cc(Br)cnc2N)cc(OC)c1	none
Cc1ccc(S(=O)(=O)N2[C@H](CC(=O)c3ccc(Cl)c(Cl)c3)OC[C@@H]2C)cc1	none (no result: VDR inhibitor, BRCA1 expr act, Tb PFK inh)
COc1cccc(C(=O)O/N=C/c2ccc(Sc3ccc(C)cc3)nc2)c1	BRCA1 expr act 7.08µM
CC(=O)Nc1ccc(Nc2c3c4c(cccc4n(C)c2=O)C(=O)c2ccccc2-3)cc1	PLK1 PBD inh 6.7µM
Cc1ccc(Oc2nc3ccccn3c(=O)c2/C=C(\C#N)C(=O)NC2CCS(=O)(=O)C2)cc1 (centres undefined)	VDR inhibitor 79.4µM
COC(=O)c1c(NS(=O)(=O)c2ccc3ccccc3c2)sc2c1CCCC2	PLK1 PBD inh 23.8µM
Cc1ccc(C)c(S(=O)(=O)c2cnc(SCC(=O)Nc3ccc(F)cc3F)[nH]c2=O)c1	none (no result: PLK1 PBD inh, Tb PFK inh)
O=C(CC[C@H]1O[C@@H](n2ccc(=O)[nH]c2=O)[C@H](O)[C@@H]1O)NCCc1c[nH]c2ccccc12	none (no result: VDR inhibitor, Tb PFK inh)
CCOc1ccc(-c2cc(C(=O)N3CCN(S(=O)(=O)c4cc(Cl)ccc4OC)CC3)[nH]n2)cc1	none (no result: PLK1 PBD inh, BRCA1 expr act, Tb PFK inh)
CCOC(=O)CN1C(=O)S/C(=C/c2ccc(N3CCCCC3)o2)C1=O	none
O=c1cc(-c2ccccc2)ss1	VDR inhibitor inconclusive, PLK1 PBD inh 12µM (no result: Tb PFK inh)
COc1ccccc1N1CCN(CCn2c(=O)c3c(c4ccccc4n3C)n(C)c2=O)CC1	VDR inhibitor 44.7µM! (no result: PLK1 PBD inh, BRCA1 expr act, Tb PFK inh)
CCC(CC)C(=O)Nc1nnc(-c2cccs2)s1	PLK1 PBD inh 30µM
O=c1[nH]c(-c2ccncc2)nc2ccccc12	VDR inhibitor 79.4µM, PLK1 PBD inh 5.32µM
COc1ccc(C2CC(=O)N3C(=C2C#N)SCC3(O)c2ccccc2)cc1 (centres undefined)	none
COc1ccc([C@H]2CC(=O)C=C(/C=C/Cc3ccccc3)C2)cc1	VDR inhibitor 79µM
CN(C(=S)NC(=O)c1ccccc1)C1CCCCC1	none
CN(C)c1ccc(CNC(=O)C2CCN(c3nnc(-n4cccc4)s3)CC2)cc1	none (no result: PLK1 PBD inh, Tb PFK inh)
CC12CCC(c3c1nc1ccccc1[n+]3[O-])C2(C)C (centres undefined)	VDR inhibitor 71µM, PLK1 PBD inh 19µM
COCCn1c(SCC(=O)Nc2ccc(C(F)(F)F)cc2)nc2c([nH]c3ccccc32)c1=O	none (no result: PLK1 PBD inh, Tb PFK inh)
CC(NC(=O)Cc1ccc(-c2ccccc2)cc1)c1ccccc1 (centres undefined)	VDR inhibitor inconclusive, PLK1 PBD inh 26.7µM
O=C(CCl)c1cc2c3c(c1)CC(=O)N3CCC2	VDR inhibitor inconclusive, PLK1 PBD inh 1.2µM
CN(C(=S)NC(=O)c1ccc(Cl)cc1)C1CCCCC1	PLK1 PBD inh 21µM, Tb PFK inh inconclusive
O=C1NN(c2ccccc2)C(=O)/C1=C\c1coc2ccc(O)cc2c1=O	VDR inhibitor 22.4µM, PLK1 PBD inh inconclusive
O=C(NCCO)c1ccc2c3n(nc2c1)-c1ccc(Cl)cc1CO3	BRCA1 expr act 3.16µM
N#Cc1cc2ccccc2nc1N	none
O=C(COC(=O)CSc1cc(Cl)ccc1Cl)NCc1ccc2c(c1)OCO2	PLK1 PBD inh 27µM
COc1ccccc1C(=O)Nc1nc2ccccc2[nH]1	VDR inhibitor inconclusive, PLK1 PBD inh 21.2µM, Tb PFK inh inconclusive
CCCCSc1ncc(C(=O)OCC)c(N)n1	PLK1 PBD inh 9.5µM, BRCA1 expr act 3.5µM
c1ccn2cc(CSC3=NCCS3)nc2c1	BRCA1 expr act 6.31µM
Cc1ccc(-n2c(SCC(=O)Nc3cccc(Cl)c3)nc3n[nH]c(C)c3c2=N)cc1	none (no result: PLK1 PBD inh, BRCA1 expr act, Tb PFK inh)
CCOc1ccc(CCNC(=O)c2nn(-c3ccc(OC)cc3)c(=O)c3c2c2ccccc2n3C)cc1OCC	none (no result: PLK1 PBD inh, BRCA1 expr act, Tb PFK inh)
c1ccc(C2NCCc3ccccc32)cc1 (centres undefined)	VDR inhibitor inconclusive, PLK1 PBD inh 26.7µM
Cc1cc(OCC(=O)N2CCC(c3nc4ccccc4s3)CC2)ccc1Cl	none (no result: PLK1 PBD inh, BRCA1 expr act, Tb PFK inh)
O=C(CCCN1C(=O)/C(=C\c2cccs2)SC1=S)Nc1ccc(O)cc1C(=O)O	none
COc1ccc(C(=O)O)cc1NC(=S)NC(=O)C(c1ccccc1)c1ccccc1	PLK1 PBD inh 60µM
COc1ccc(CCNC(=O)CCN2C(=O)[C@@H]3Cc4ccccc4CN3C2=O)cc1	none
Cc1ccc(NC(=O)NC(=O)CN2CCC(C(N)=O)CC2)c(C)c1	VDR inhibitor inconclusive, BRCA1 expr act inconclusive
COc1ccccc1-c1noc2c1C(=O)NCC2	none (no result: VDR inhibitor, Tb PFK inh)
CCN1C(=NCc2cccc(Cl)c2)N[C@@H](c2cccc(C(F)(F)F)c2)C(C(=O)OC)=C1C	none (no result: VDR inhibitor, PLK1 PBD inh, Tb PFK inh)
Clc1ccccc1-c1cnc2sc(NCc3ccc4c(c3)OCO4)nn12	none (no result: VDR inhibitor, Tb PFK inh)
CC1=C(C(=O)N(C(C)C)C(C)C)CC(CC(=O)NC2CC2)C(=O)N1CCCN1CCCC1=O (centres undefined)	none (no result: VDR inhibitor, Tb PFK inh)
COc1ccc(S(=O)(=O)Nc2ccc3c(c2)sc(=O)n3C)cc1Cl	none (no result: PLK1 PBD inh, BRCA1 expr act, Tb PFK inh)
CCCCC1(C)NC(=S)N2N1C(=S)NC2(C)CCCC (centres undefined)	VDR inhibitor 79.4µM
CC1CN(C(=O)COC(=O)c2cncc(Br)c2)CC(C)O1 (centres undefined)	none (no result: VDR inhibitor, Tb PFK inh)
CCOC(=O)CS(=O)(=O)c1nc(-c2ccc(F)cc2)cc(C(F)(F)F)n1	VDR inhibitor inconclusive, PLK1 PBD inh 5.32µM, Tb PFK inh inconclusive
COC(=O)c1cccc(-n2c(C)cc(/C=C3\SC(=O)NC3=O)c2C)c1	BRCA1 expr act 10µM (no result: VDR inhibitor, Tb PFK inh)
